Data on 40 compounds can be found in PubChem BioAssay (Tox21).

“And” between values parts separate entries of the source, which are not always exact repeats. Identical values can stand only once. Records with an inconclusive call do not appear. The source made the active and inactive calls. Calls follow the shape of the dose curve; as a rule, active = well fitted inhibition curve with a large enough effect in the signal ratio in the repeat runs (not every such curve was filed as active); inconclusive = weak or mixed curves, or effect the other way; inactive = no such curve, though single readings can be large or run the other way; the % refers to the signal ratio.
% is scaled to controls: 0 for no effect and ±100 for the full control effect; potency is read from the fitted curve at half-maximal effect.

Chain of Glucocorticoid receptor (Homo sapiens) (P04150 whole entry, looked up): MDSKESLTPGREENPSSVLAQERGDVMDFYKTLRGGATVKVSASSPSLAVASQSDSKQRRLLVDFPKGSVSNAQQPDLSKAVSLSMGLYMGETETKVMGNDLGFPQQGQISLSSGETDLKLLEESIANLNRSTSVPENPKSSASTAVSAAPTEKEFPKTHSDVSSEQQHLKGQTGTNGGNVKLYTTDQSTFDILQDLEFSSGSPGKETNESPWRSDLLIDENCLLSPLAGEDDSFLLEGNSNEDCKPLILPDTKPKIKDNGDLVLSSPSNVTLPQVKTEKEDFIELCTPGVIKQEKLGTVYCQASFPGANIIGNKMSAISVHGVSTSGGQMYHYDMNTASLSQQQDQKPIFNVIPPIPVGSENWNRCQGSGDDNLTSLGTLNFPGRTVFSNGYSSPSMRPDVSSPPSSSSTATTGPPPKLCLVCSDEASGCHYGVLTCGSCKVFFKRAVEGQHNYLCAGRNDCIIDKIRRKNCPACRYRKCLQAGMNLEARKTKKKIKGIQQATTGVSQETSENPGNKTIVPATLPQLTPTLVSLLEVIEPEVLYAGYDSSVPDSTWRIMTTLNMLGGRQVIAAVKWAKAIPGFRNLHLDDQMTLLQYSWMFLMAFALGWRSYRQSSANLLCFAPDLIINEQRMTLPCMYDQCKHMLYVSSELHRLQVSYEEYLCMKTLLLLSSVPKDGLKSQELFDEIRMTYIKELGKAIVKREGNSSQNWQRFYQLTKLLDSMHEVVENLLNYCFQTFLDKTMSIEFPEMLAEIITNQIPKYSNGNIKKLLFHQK

This assay concerns the target Glucocorticoid receptor (Homo sapiens) (UniProt P04150). Briefly: qHTS assay to identify small molecule antagonists of the glucocorticoid receptor (GR) signaling pathway (AID 720692). The conditions noted are these: GR-bla HeLa, beta-lactamase FRET ratio, dexamethasone-stimulated, 18 h; series mostly up to 58.5 µM; activity change, negative = inhibition: at the top concentration. An excerpt:
U.S. Tox21 Program National Center for Advancing Translational Sciences [NCATS] NIH Chemical Genomics Center [NCGC] U.S. Environmental Protection Agency [EPA] National Institutes of Environmental Health Sciences [NIEHS] National Toxicology Program [NTP] U.S. Food and Drug Administration [FDA] Tox21 Assay Overview: The Glucocorticoid receptor (GR) is one of the members of the nuclear receptor family of ligand-dependent transcription factors. GR plays a critical role in carbohydrate, protein and lipid metabolisms and programmed cell death. CellSensor GR-bla HeLa cell line (Invitrogen) contains a beta-lactamase reporter gene under the control of the glucocorticoid response element stably integrated into HeLa cells, a cervical cancer cell line that expresses glucocorticoid receptor. The activation of the reporter gene under culture conditions can be detected by fluorescence intensity. This cell line has been used to screen the Tox21 10K compound library and to identify the compounds that inhibit the GR signaling.
Tox21 Assay Protocol Summary: The GR-bla HeLa cells were dispensed at 1500 cells/5 ul/well in 1536-well black wall/clear bottom plates using a Multidrop Combi (ThermoFisher Scientific, Waltham, MA) dispenser. After the assay plates were incubated at a 37 C/5% CO2 incubator for 4 hours, 23 nL of compounds dissolved in DMSO, positive controls or DMSO only was transferred to the assay plate by a pintool station (Kalypsys, San Diego, CA), followed by addition of 1 uL of dexamethasone (5 nM, final concentration in the well). The plates were incubated at 37 C for 18 hours. After 1 uL of LiveBLAzerTM B/G FRET substrate was added using a Flying Reagent Dispenser (Aurora Discovery, San Diego, CA), the plates were incubated at room temperature for 2 hours, and fluorescence intensity was measured by an Envision plate reader (PerkinElmer, Shelton, CT).
Background: qHTS replaces the single test concentration by a dilution series.
On to `Nc1ccccc1C(=O)Oc1ccc2ccccc2c1`, for which the “activity change, negative = inhibition” value was -0.733% (inactive).

As to `CCCCOCN(C(=O)CCl)c1c(CC)cccc1CC`, the Potency was 21.9 µM (active).

In the case of `C=CC(=O)OCCCCOC(=O)C=C`, the Potency is 24.5 µM (active).

Regarding `Cc1c(Cl)c(=O)oc2cc(OP(=O)(OCCCl)OCCCl)ccc12`, the “activity change, negative = inhibition” value was -0.93% (inactive).

In the case of `CC(C)CC(C)(c1ccc(O)cc1)c1ccc(O)cc1`, the Potency is 19.5 µM (active).

With `O=[N+]([O-])O.O=[N+]([O-])O.[Cd]`, the Potency was 43.6 µM (active).

`CCOP(=S)(OCC)OC(Cl)C(Cl)(Cl)Cl` (stereo not given): the “activity change, negative = inhibition” value was 0.571% (inactive).

Turning to `O=c1ssc(Cl)c1Cl`, the Potency is 43.6 µM (active).

Take `CC(C)OC(=O)C(O)(c1ccc(Cl)cc1)c1ccc(Cl)cc1`: the Potency is 30.9 µM (active).

As to `C[C@H]1O[C@@H](O[C@H]2[C@@H](O)C[C@H](O[C@H]3[C@@H](O)C[C@H](O[C@H]4CC[C@@]5(C)[C@H](CC[C@@H]6[C@@H]5CC[C@]5(C)[C@@H](C7=CC(=O)OC7)CC[C@]65O)C4)O[C@@H]3C)O[C@@H]2C)C[C@H](O)[C@@H]1O`, the Potency was 0.425 µM (active).

`C[C@@H]1O[C@@H](O[C@@H]2C=C3CC[C@@H]4[C@H](CC[C@]5(C)[C@@H](c6ccc(=O)oc6)CC[C@]45O)[C@@]3(C)CC2)[C@H](O)[C@H](O)[C@H]1O`: the Potency was 0.0574 µM (active).

Consider `FC(F)(F)c1cccc(C2=CCN(CCc3ccc4ccccc4c3)CC2)c1`, for which the “activity change, negative = inhibition” value was 6.92% (inactive).

On to `ClC1=C(Cl)[C@]2(Cl)[C@H]3[C@H]([C@H]4C=C[C@H]3C4)[C@@]1(Cl)C2(Cl)Cl`, for which the Potency is 49 µM (active).

On to `CC(C)CCCCCCCOP(=O)(Oc1ccccc1)Oc1ccccc1`, for which the “activity change, negative = inhibition” value was -17.5% [at 78.9 µM] (inactive).

Consider `Clc1ccc(CCC(Cn2ccnc2)Sc2c(Cl)cccc2Cl)cc1` (stereo not given), for which the “activity change, negative = inhibition” value was 27.3% [at 27 µM] (inactive).

For the compound `CC(C)(C)C(O)/C(=C\c1ccc(Cl)cc1Cl)n1cncn1` (stereo not given), the Potency was 59.3 µM (active).

On to `CN(C)[C@@H]1C(=O)C(C(N)=O)=C(O)[C@@]2(O)C(=O)C3=C(O)c4c(O)ccc(Cl)c4[C@@](C)(O)[C@H]3C[C@@H]12`, for which the “activity change, negative = inhibition” value was -0.852% [at 27 µM] (inactive).

Take `C[C@]12CC[C@H]3[C@@H](CCC4=CC(=O)CC[C@@]43C)[C@@H]1CC[C@@H]2O`: the Potency was 2.44 µM (active).

Regarding `ClC(Cl)=C(c1ccc(Cl)cc1)c1ccc(Cl)cc1`, the “activity change, negative = inhibition” value was -17.4% [at 78.9 µM] (inactive).

Take `C[C@H]1CC[C@@H]2[C@@H](C)[C@H]3[C@H](C[C@H]4[C@@H]5CC=C6CC(O[C@@H]7O[C@H](CO)[C@H](O)[C@H](O[C@@H]8O[C@H](CO)[C@@H](O)[C@H](O)[C@H]8O)[C@H]7O[C@H]7O[C@@H](C)[C@H](O)[C@@H](O)[C@H]7O)CC[C@]6(C)[C@H]5CC[C@]34C)N2C1` (stereo not given in full): the Potency result is “inactive”.

Regarding `Nc1ccc(Cc2ccc(N)c(Cl)c2)cc1Cl`, the Potency is 42.2 µM (active).

Regarding `CN(C)CCc1c[nH]c2cccc(O)c12`, the “activity change, negative = inhibition” value was -9.8% (inactive).

`COc1ccc(/C(=C/C(=O)N2CCOCC2)c2ccc(Cl)cc2)cc1OC`: the “activity change, negative = inhibition” value is -21.7% (inactive).

For `Oc1c(Br)c(Br)c(Br)c(Br)c1Br`, the Potency is 13.9 µM (active).

Take `O=C1c2ccccc2C(=O)C1C(=O)C(c1ccccc1)c1ccc(Cl)cc1` (stereo not given): the Potency was 12.3 µM (active).

For the compound `Cn1cc(C2=C(c3cn(C4CCN(Cc5ccccn5)CC4)c4ccccc34)C(=O)NC2=O)c2ccccc21`, the Potency is 1.34 µM (active).

As for `CC(C)CCCCCOC(=O)c1ccccc1C(=O)OCCCCCC(C)C`, the “activity change, negative = inhibition” value was 0.358% (inactive).

Turning to `c1ccc(Nc2ccc3ccccc3c2)cc1`, the “activity change, negative = inhibition” value was -19.7% (inactive).

With `O=C/C(Cl)=C(/Cl)C(=O)O`, the Potency was 48.9 µM (active) and 49 µM (active).

In the case of `CCCCCCCCCCCCBr`, the “activity change, negative = inhibition” value was -5.1% (inactive).

As to `C[C@]12Cc3nonc3C[C@@H]1CC[C@@H]1[C@@H]2CC[C@@]2(C)[C@H]1CC[C@]2(C)O`, the Potency was 7.56 µM (active).

Regarding `ClCc1ccc(Cl)cc1Cl`, the “activity change, negative = inhibition” value was -5.82% (inactive).

For the compound `S=C=Nc1cccc2ccccc12`, the Potency was 17.2 µM (active).

`c1ccc(OCC2CO2)cc1` (stereo not given): the “activity change, negative = inhibition” value is 17.9% [at 78.9 µM] (inactive).

As to `O=C(O)C1C2CCC(O2)C1C(=O)O` (stereo not given), the “activity change, negative = inhibition” value is -10.9% [at 78.9 µM] (inactive).

As for `ClC1=C(Cl)[C@]2(Cl)[C@@H]3[C@@H]4C[C@@H]([C@H]5O[C@@H]45)[C@@H]3[C@@]1(Cl)C2(Cl)Cl`, the Potency was 36.7 µM (active).

For the compound `CCCN(CC)CC1COC2(CCC(C(C)(C)C)CC2)O1` (stereo not given), the “activity change, negative = inhibition” value is 0.828% (inactive).

In the case of `COc1cc(N)c(Cl)cc1C(=O)NC1CN2CCC1CC2` (stereo not given), the “activity change, negative = inhibition” value is 11% (inactive).

For `CCCCCCCCCCCCCN1CC(C)OC(C)C1` (stereo not given), the “activity change, negative = inhibition” value was 6.92% (inactive).

For the compound `Cc1cc(C(C)(C)c2cc(C)c(O)c(C)c2)cc(C)c1O`, the Potency was 4.74 µM (active).
